Among all 96,000 compounds or so, about 20,000 (21%) were called active.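 The calls were made as follows: active = CYP2C19 inhibition above a set limit at 5 µM in the primary screen (cut at about 50% in these data); inactive = the rest.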 Only a sample is shown.
Each compound was assayed against Cytochrome P450 2C19 (Homo sapiens) (UniProt P33261) (assay: blockers of cytochrome P450 2C19 activity – biochemical, luminescence, ADME assay, primary screen (AID 778;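 also: plate controls were negative control wells for no effect and 2.5 mM tranylcypromine positive control for full effect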)). Conditions: CYP2C19 Supersomes, luciferin-H EGE luminescence, 30 min; at 5 µM; active compounds read high.
Sequence of Cytochrome P450 2C19 (Homo sapiens) (P33261 whole entry, looked up): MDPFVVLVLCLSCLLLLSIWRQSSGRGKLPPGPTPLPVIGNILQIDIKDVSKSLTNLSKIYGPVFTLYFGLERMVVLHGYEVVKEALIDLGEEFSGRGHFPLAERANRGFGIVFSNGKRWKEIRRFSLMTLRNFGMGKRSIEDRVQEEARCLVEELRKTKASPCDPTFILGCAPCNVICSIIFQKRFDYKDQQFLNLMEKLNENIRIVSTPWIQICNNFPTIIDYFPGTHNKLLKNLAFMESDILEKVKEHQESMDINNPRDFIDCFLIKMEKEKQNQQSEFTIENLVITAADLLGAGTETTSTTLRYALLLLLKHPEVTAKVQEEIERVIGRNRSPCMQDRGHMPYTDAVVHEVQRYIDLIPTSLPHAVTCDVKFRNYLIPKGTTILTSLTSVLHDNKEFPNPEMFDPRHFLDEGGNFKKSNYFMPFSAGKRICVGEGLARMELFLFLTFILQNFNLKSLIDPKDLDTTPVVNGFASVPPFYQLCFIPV

inhibition, inactive:
O=C(/C=C/Nc1ccccc1)c1cnc(-c2ccccc2)s1 0.3%
Cc1cccc(N2CCN(C(=O)CN(C)S(=O)(=O)c3ccc4c(c3)CCC(=O)N4)CC2)c1C 6.3%
O=C1c2ccccc2-c2ncnc3c(N4CCOCC4)cc(N4CCOCC4)c1c23 29.6%
C=CCn1c(COc2cccc3cccnc23)nnc1SCC(=O)OC 26.2%
Cc1ccc(Nc2nc(CSc3nnnn3-c3ccccc3)cc(=O)[nH]2)cc1 16.7%
O=C(NCc1ccco1)c1cnn2c(C(F)(F)F)cc(-c3ccco3)nc12 20.3%
CC(C)Cc1ccc(S(=O)(=O)N2CCN(C(=O)c3ccco3)CC2)cc1 28.1%
Cc1ccc(-c2nn(-c3ccccc3)cc2/C=N/NC(=O)c2ccc3c(c2)OCO3)cc1 49.9%
Cc1ccc2nc(NCCCNC(=O)c3cnccn3)c(C#N)cc2c1 17.1%
Cc1ccccc1Nc1nc(N)nc(CN2CCN(c3ccccn3)CC2)n1 12.9%
COc1c(Br)cc2c(C)c(C(=O)N3CCOCC3)oc2c1Br 33.1%
CC(=O)NNc1cc(=O)c2c(=O)n(C)c(=O)n(C)c2[nH]1 -1.8%
Cc1cc(/C=C2/SC(=O)N(CC(=O)OC(C)C)C2=O)c(C)n1C 1.6%
c1ccc(-n2ncc3c2ncn2c(C4CCCCC4)nnc32)cc1 -4.4%
NC(=O)CCCC1=NS(=O)(=O)c2ccccc2N1 -6.5%
CCOC(=O)Cc1csc(NC(=O)CN(C)S(=O)(=O)c2ccc3c(c2)CCC(=O)N3)n1 -17.1%
Cc1nc(NC2=NC(C(=O)Nc3ccc(Cl)cc3)CC(=O)N2)nc2ccccc12 (stereo unspecified) 2.5%
O=C1CN(C(=O)COC(=O)C2CC(=O)N(Cc3ccco3)C2)c2ccccc2N1 (stereo unspecified) -8.7%
CNC(=S)NNC(=O)c1sccc1OCc1ccccc1 20.4%
C/C(=C\C(=O)c1ccccc1)Nc1cccc(O)c1 10.3%
Cc1nc2ccccc2cc1O 0.7%
COc1ccccc1-c1nnc(SCC(=O)Nc2cc(C)on2)o1 -7.2%
Cc1ccc(CNC(=O)CCNC(=O)Cn2ccc3ccccc3c2=O)cc1 17.4%
COc1ccc2[nH]c(=O)c(CN(CC3CCCO3)C(=O)Nc3ccccc3)cc2c1 (stereo unspecified) 32.6%
COc1ccc(NC(=S)N2N=CCC2c2ccccc2)cc1 (stereo unspecified) 41.5%
O=C(CN1CCOCC1)N1CCCc2c1c(=O)oc1ccc(OCc3ccccc3)cc21 29.5%
CCOC(=O)c1c(-n2cnnn2)sc(C)c1C 7.5%
O=C(N1CCOCC1)N(Cc1ccccc1)c1ccccn1 31.3%
CCNC(=O)c1sccc1-n1cccc1 16.3%
N#C/C(=C(/O)Cc1cccc2ccccc12)c1nc2ccccc2s1 -0.2%
O=C(c1ccco1)N1CCN(C(=O)c2ccc(COc3ccc(F)cc3)o2)CC1 25.1%
CSc1sc(C)cc1C1C(C#N)=C(N)N(c2cccnc2)C2=C1C(=O)CCC2 (stereo unspecified) 29.4%
Cc1ccc2cc(CCNC(=O)c3c(-c4ccccc4Cl)noc3C)c(=O)[nH]c2c1 21%
COc1cc(NC(=O)N2CCOCC2)cc(OC)c1 -9.7%
Cc1nnc2sc(-c3ccco3)nn12 -0.9%
CC(C)c1ccc(C(=O)NCCCc2ccccc2)cc1 14.8%
CCN(CC)CCN1C(=O)C(=O)/C(=C(/O)c2ccccc2)C1c1ccccc1F (stereo unspecified) -0.3%
COc1cccc(-c2nnc(SCCOc3ccc4c(C)cc(=O)oc4c3)o2)c1 -15.6%
Cc1cc2cc(CN(Cc3cccs3)Cc3nnnn3CC3CCCO3)c(=O)[nH]c2cc1C (stereo unspecified) 34.3%
COCCn1c(-c2ccc(OC)c(OC)c2)nc2ccccc21 0.9%
COc1ccc(NS(=O)(=O)c2ccc(NC(=O)C(C)(C(F)(F)F)C(F)(F)F)cc2)nn1 -7.1%
O=C(CSCc1ccccc1Cl)NNC(=O)c1ccccc1 40.1%
C=CCn1c(Cn2nnc3ccccc32)nnc1SCC(=O)N/N=C/c1cc(Br)cc(OC)c1O 22.7%
Cn1c(CO)cnc1SCc1ccccc1 39.7%
CC(=O)c1sc2nc(SCC(=O)N3CCCCC3)[nH]c(=O)c2c1C 15.5%
CCCn1c(SCC(N)=O)nnc1C(C)C -9.9%
c1ccc(-c2ccnc3nc(-n4cccc4)nn23)cc1 1.1%
CCc1nc2ccccc2n(CCOCCOCCn2c(=O)c(CC)nc3ccccc32)c1=O 24.1%
COc1ccc(NC2CC(=O)N(C)C2=O)cc1 (stereo unspecified) -10.3%
CCc1ccccc1N(CC(=O)NCCSCc1ccco1)S(C)(=O)=O 24%
O=C(Nc1ccc(Br)c2cccnc12)c1ccc(Cn2cc([N+](=O)[O-])cn2)o1 20.2%
CCOc1cc(C(=S)N2CCOCC2)ccc1O 12.3%
O=C(O)C1CCN(C(=O)OCc2ccccc2)CC1 31.9%

inhibition, active:
CCOC(=O)C1=C(c2ccccc2)N=C2SCC(=O)N2C1c1ccc(O)c(OC)c1 (stereo unspecified) 79.4%
CCOC(=O)C1=C(C)N=c2s/c(=C\C(=O)OC)c(=O)n2C1c1ccc(OC)cc1 (stereo unspecified) 67.5%
CCS(=O)(=O)Nc1ccc(C2=NN(S(=O)(=O)c3ccc(F)cc3)C(c3ccco3)C2)cc1 (stereo unspecified) 82.8%
Cc1nn(C)c(Oc2ccccc2)c1[N+](=O)[O-] 64%
CCC1(C)Cc2c(sc3nc(SC)nc(N)c23)CO1 (stereo unspecified) 80.9%
CCOC(=O)CSC1=C(C#N)C(c2ccco2)C(C(=O)OCc2ccccc2)=C(C)N1 (stereo unspecified) 72.5%
COC(=O)c1[nH]c2ccccc2c1NS(=O)(=O)c1ccc(OC)cc1OC 89.7%
O=C(CSc1nnnn1C1CCCC1)Nc1ccc2c(c1)OCCO2 68.5%
CCOC(=O)c1cc(C)sc1NC(=O)C1CCC1 54.6%
Cc1ccc(SCC(=O)c2sc(-c3ccccc3)nc2C)cc1 60.9%
CN(CC(=O)NC1CCCCC1)S(=O)(=O)c1cccc2cccnc12 57.6%
Cc1noc(C)c1S(=O)(=O)N(CC(=O)Nc1ccc2c(c1)OCCO2)c1ccc(C(C)C)cc1 55.8%
COc1ccc(N2CCN(CCNC(=O)c3nnc(Cc4c(F)cccc4Cl)o3)CC2)cc1 77.3%
